Assay outcomes from PubChem.
KDM5B inh – KDM5B demethylase inhibition. Q9UGL1. KDM5B demethylase, FDH-coupled NADH fluorescence (FDH is formaldehyde dehydrogenase). Potency, µM (highest dose often 57.7 µM), actives largely listed as inhibitors. 2.6% of 220,000 active. AID 1347165; active means well fitted inhibition curve with a large enough effect; further: 0% is about no effect; nearly all actives have a fitted effect of over 70% in size
Target sequence (Q9UGL1 whole entry, looked up): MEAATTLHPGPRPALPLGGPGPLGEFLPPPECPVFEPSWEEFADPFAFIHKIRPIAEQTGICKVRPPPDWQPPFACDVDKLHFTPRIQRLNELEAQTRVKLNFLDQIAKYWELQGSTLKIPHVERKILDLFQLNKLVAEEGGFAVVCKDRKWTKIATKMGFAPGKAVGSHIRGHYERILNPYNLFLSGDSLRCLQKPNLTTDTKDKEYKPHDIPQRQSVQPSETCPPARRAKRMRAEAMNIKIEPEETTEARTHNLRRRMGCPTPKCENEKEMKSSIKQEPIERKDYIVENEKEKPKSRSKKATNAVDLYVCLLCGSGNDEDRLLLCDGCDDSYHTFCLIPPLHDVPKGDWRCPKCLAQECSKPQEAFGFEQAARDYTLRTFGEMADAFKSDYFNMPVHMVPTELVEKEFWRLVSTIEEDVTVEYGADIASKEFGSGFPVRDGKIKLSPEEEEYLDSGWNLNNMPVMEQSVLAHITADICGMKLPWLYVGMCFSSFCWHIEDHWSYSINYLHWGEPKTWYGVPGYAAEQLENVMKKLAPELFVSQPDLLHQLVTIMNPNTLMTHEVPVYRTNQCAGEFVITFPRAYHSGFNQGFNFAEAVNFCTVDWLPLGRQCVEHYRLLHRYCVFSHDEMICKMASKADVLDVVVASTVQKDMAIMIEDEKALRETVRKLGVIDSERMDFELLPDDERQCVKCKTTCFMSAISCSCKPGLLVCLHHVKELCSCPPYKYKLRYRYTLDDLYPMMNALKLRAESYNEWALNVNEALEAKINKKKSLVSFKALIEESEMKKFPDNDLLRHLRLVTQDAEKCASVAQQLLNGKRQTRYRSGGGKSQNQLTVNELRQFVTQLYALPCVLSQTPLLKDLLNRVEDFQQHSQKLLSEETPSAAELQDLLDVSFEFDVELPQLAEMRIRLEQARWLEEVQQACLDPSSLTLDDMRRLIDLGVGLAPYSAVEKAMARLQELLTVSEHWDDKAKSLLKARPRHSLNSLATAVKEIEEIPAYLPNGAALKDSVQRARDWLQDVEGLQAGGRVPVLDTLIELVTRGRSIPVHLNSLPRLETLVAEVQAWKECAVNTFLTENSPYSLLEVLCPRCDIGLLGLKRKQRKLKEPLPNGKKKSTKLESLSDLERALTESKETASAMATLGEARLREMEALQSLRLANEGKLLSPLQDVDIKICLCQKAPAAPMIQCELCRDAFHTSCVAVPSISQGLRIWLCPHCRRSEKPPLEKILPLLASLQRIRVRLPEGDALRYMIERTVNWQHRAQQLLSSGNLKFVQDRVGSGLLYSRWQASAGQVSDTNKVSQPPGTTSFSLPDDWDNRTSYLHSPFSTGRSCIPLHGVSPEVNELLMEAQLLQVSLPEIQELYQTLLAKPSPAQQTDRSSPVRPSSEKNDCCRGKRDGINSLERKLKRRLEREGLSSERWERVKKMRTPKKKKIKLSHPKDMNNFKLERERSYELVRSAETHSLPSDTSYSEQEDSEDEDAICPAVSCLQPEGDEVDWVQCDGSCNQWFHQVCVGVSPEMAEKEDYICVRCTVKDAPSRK
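KDM5BΔAP (200 nM final) in 50 mM HEPES pH 7.5, 0.01% Tween-20 was preincubated 10 min at RT with compound over a concentration range. Substrate mix (H3K4me3 12.5 µM, α-KG 25 µM, Fe²⁺, ascorbate, NAD⁺, FDH) was added, and NADH fluorescence change over 30 min gave dose-response curves.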
Active calls of the source: *; i = inactive; ! = a repeat was not active. The full list was thinned out, with hits kept by preference. Potency means the concentration at half of the fitted maximal effect.

SMILES	KDM5B inh
COc1ccc(-c2nc(C3CC3)nc3c2CN([S+](=O)([O-])c2ccccc2)CC3)cc1	i
CCCOc1cccc(C(=O)Nc2ccc(OCCC)c3ncccc23)c1	i
N#C/C(=C\c1c[nH]c2ccccc12)C(=O)Nc1ccccc1O	i
CCCc1ccc(NC(=O)C2CCCN(c3cnccn3)C2)cc1 (stereo not given)	i
O=C1CO[C@H]2CN(Cc3ccncc3)C[C@H]2N1Cc1ccc(F)cc1	35µM*
COCCOC1CCN(C(=O)Cc2ccccc2)CC1	i
C[N+](C)(CCCCCCCCCC[N+](C)(C)C1CCCCC1)C1CCCCC1	i
CN1Cc2ccc(N3CCOCC3)nc2C(C)(C(=O)NCCCn2ccnc2)C1 (stereo not given)	32µM*
CCc1cc(=O)[nH]c(-n2nc(C)cc2NC(=O)c2ccccc2Br)n1	i
COc1ccc2cc(C(=O)N3CCN4CCS(=O)(=O)N(C5CC5)C(=O)C4C3)[nH]c2c1 (stereo not given)	i
O=C1Cc2cc(-c3csc(Nc4ccccc4)n3)ccc2N1	i
N#CC1=C(N)OC2=C(C(=O)CCC2)C1c1ccc(OC(=O)c2ccccc2)cc1 (stereo not given)	i
CCOc1ccc(Oc2ccccc2N)cc1	i
CNC(=O)c1ccc(NC(=O)CN2CCc3cc(OC)c(OC)cc3C2c2ccccc2)cc1 (stereo not given)	i
CSc1ncc(Cl)c(C(=O)Nc2ccc(C)c(C)c2)n1	i
O=C(NC1CCCc2ccccc21)c1ccc2c(Cl)c3c(nc2c1)CCCC3 (stereo not given)	i
COc1ccccc1-c1[nH]nc2ncc(-c3cccnc3OC)nc12	i
O=C(c1ccccn1)N1CCC[C@H]1c1nc(-c2ccccc2)no1	i
Cc1oc2c(c1C(=O)N(C)C)CN(S(=O)(=O)c1ccccc1)CC2	i
COc1ccc(-c2cc(-c3cccnc3)cn3cncc23)cc1	40µM*
Cc1ccc(C(=O)NCCn2ccn3nc(-c4ccc(F)cc4)cc3c2=O)s1	i
CCCCNC(=O)C1CCCN(C2CCN(C3Cc4ccccc4C3)CC2)C1 (stereo not given)	i
O=C1[C@@H]2C[C@@H](CN2C(=O)c2cccnc2)Oc2ccccc2N1Cc1ccc(OC(F)(F)F)cc1	i
O=C(CSc1nc2ncccc2[nH]1)NC1CCCCC1	i
COc1ccc(-c2cc(N3CCCC(NC(=O)c4ccc5cc[nH]c5c4)C3)n[nH]2)cc1 (stereo not given)	i
SMILES	KDM5B inh
O=C(NCc1cccnc1)c1ccc2nccn2c1	112µM*!
Clc1ccc(-c2onc3ccc(-c4ccccc4)cc23)cc1	i
CN(C)C(=O)c1nc(-c2ccc(Cl)cc2Cl)c2ccccn12	89µM*
Cc1ccc(CN(C(=O)c2ccc(F)cc2)c2ccccn2)o1	i
O=C(NCCc1csc(-c2ncccn2)n1)C1NCCc2[nH]cnc21 (stereo not given)	i
O=C1CC2(CCN(S(=O)(=O)c3ccccc3)CC2)Oc2ccccc21	28µM*
CC(C)(CNC(=S)Nc1cccc(C(F)(F)F)c1)N1CCCCC1	i
Cn1c(=O)c2c(nc(N3CCN(c4cccc(Cl)c4)CC3)n2Cc2ccc(F)cc2)n(C)c1=O	i
COc1ccccc1N1CCCc2ncc(C(=O)N(C)Cc3ccccc3)cc21	35µM*
CCc1[nH]c2c(CNC(=O)C(C)O)cc(C)cc2c1C (stereo not given)	32µM*
CC(N)(C(=O)O)c1ccccc1 (stereo not given)	i
C=Cn1cccc1-c1ccc(OC)cc1	i
O=CNc1ccc(O)cc1	i
O=C1NC2(CCN(Cc3ccsc3)C2)COc2ccccc21 (stereo not given)	35µM*
CCCOc1cccc(-c2cc(C(=O)NCCCN3CCOCC3)c3ccccc3n2)c1	i
CSc1ccc2cc(CN(C)CCO)c(-c3ccc(Cl)cc3)nc2c1	28µM*
Cc1nn(C)c2sc(C(=O)N3CCN(c4ncccn4)CC3)cc12	i
O=C(CCC1CCCN(S(=O)(=O)c2ccccc2)C1)N1CCc2ccccc2C1 (stereo not given)	22µM*
COCCCNc1cc(Cl)nc2ccnn12	i
CCCCCn1nc(C(=O)Nc2ccccc2C(C)=O)c2ccccc2c1=O	i
CN(C)S(=O)(=O)N(CC(=O)Nc1ccc(Cl)c(Cl)c1)c1ccccc1	i
C[S+](=O)([O-])c1cccc(-c2cnc3[nH]cc(CC(N)=O)c3c2)c1	i
NC(N)=NC(N)=Nc1ccc(Cl)c(Cl)c1	i
Fc1ccc(N2CCN(c3nc(-c4ccccc4F)no3)CC2)cc1	i
O=C1Nc2ccc(-c3ccsc3)cc2C(=O)N2C[C@H](O)C[C@@H]12	i
SMILES	KDM5B inh
Cc1cc(C(=O)OCC(=O)Nc2ccc(C)c(F)c2)c2ccccc2n1	i
O=C(CN1CCN(c2ccccc2)CC1)N1N=C(c2cc3ccccc3o2)CC1c1ccco1 (stereo not given)	i
Cc1cc(C)n(-c2nc3c(c(=O)n(CC(N)=O)c(=O)n3C)n2CCCc2ccccc2)n1	i
O=C1NC2(CCN(Cc3ccccc3C(F)(F)F)CC2)COc2ccccc21	i
O=c1c2c(ncn2Cc2ccco2)n(Cc2ccccc2)c(=O)n1CC(O)c1ccccc1 (stereo not given)	i
COCCCNC(=O)C1(C)CN(Cc2ccccc2)Cc2ccc(NCC(C)C)nc21 (stereo not given)	i
COc1ccc(S(=O)(=O)N2CCC(Cc3nncn3C)CC2)cc1	i
COc1cc(C(=O)/C=C/c2cccc(OC(C)C(=O)O)c2)ccc1O (stereo not given)	i
CN(C)c1ccc(-c2nnnn2[C@H]2CO[C@H]3[C@@H]2OC[C@H]3OC(=O)Nc2cccc(C#N)c2)cc1	35µM*
CCn1ccc2cc(S(=O)(=O)N3CCC(C(=O)NCCCOC(C)C)CC3)ccc21	i
Cn1nccc1CN1CCCC2(CC(c3cccc(C(F)(F)F)c3)=NO2)C1 (stereo not given)	i
COC1CCN(C(=O)Cc2c[nH]c3ncc(-c4ccccc4)cc23)CC1	40µM*
COc1ccc(-c2nc3c(C)cccc3cc2CN2CCC[C@H]2CO)cc1OC	25µM*
O=C(NCc1ccccc1)NCC1Cn2cccc2C(=O)N1Cc1ccccc1 (stereo not given)	i
CC1CCN(CCCNCc2cccnc2)CC1	i
Cc1noc(-c2ccc(OCc3ccc(F)cc3)cc2O)c1-c1ccccc1	i
Cc1noc(-c2cccs2)c1C(=O)NC(C)CCc1ccccc1 (stereo not given)	28µM*
O=C(Nc1cccc(Br)c1)c1cc(-c2cccnc2)nc2ccccc12	i
Cc1cn2nc(C(=O)Nc3ccc(Cl)c(C)c3)cc2c(N2CCSCC2)n1	22µM*
COc1ccccc1CN1CCCn2nc(C)c(-c3ccccc3[S+](C)(=O)[O-])c21	i
COCc1cn2c(=O)n(C)cc(-c3ccc(OC)nc3)c2n1	i
Cc1cccc(CN2CCC3(CC2)CCN(Cc2cccc(O)c2)CC3CO)n1 (stereo not given)	i
COc1ccc(-c2nc(C(=O)NC3CC3)n3ccccc23)cc1	32µM*
COc1cc(OC)c2c(C)c(CC(=O)Nc3ccc4c(c3)OCCO4)c(=O)oc2c1	i
COc1cccc2cc(C(=O)OCC(=O)NCc3ccc4c(c3)OCO4)c(=O)oc12	i
CC(C)c1ccc(C(C)NC(=O)C2CC2)cc1 (stereo not given)	i
O=C(NCc1ccc(F)cc1)C1CCCN(C(=O)c2cccc(C(F)(F)F)c2)C1 (stereo not given)	i
O=C(NCCNC(=O)c1cc(-c2ccncc2)nc2ccccc12)c1ccco1	i
Cc1cc2oc(=O)cc(COC(=O)Cc3n[nH]c(=O)c4ccccc34)c2cc1C(C)C	i
